Assay outcomes as filed in PubChem.
Pol kappa inh-1 = DNA polymerase kappa (human) inhibition; Q9UBT6; purified Pol kappa, fluorescent DNA synthesis assay, 10 min; Potency, µM (doses to about 107 µM), usual class: inhibitors; hit rate 0.53% among 400,000; AID 588579
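Enzyme at 10 nM met test compounds for 15 min at room temperature. Substrate addition (50 nM final) began the reaction, which was monitored by fluorescence at 0 and 10 min.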
Pol beta inh = blocks human DNA polymerase beta activity; P06746; Pol beta primer extension/strand displacement, fluorescence kinetic; Potency, µM (doses to about 114 µM), hits mostly inhibitors; hit rate 1.3% among 340,000; AID 485314
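Curves were derived by four-parameter Hill fits of normalized qHTS data. The kinetic fluorescent primer-extension read was taken at 0 and 10 min after 50 nM substrate, following a 15 min room-temperature preincubation of 10 nM enzyme with compounds.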
APE1 inh = APE1 (human) endonuclease inhibition; AID 2517; P27695; Potency, µM (top dose mostly 65.8 µM), usual class: inhibitors; recombinant APE1, TAMRA/BHQ-2 abasic DNA cleavage fluorescence; hit rate 0.35% among 350,000; note: nearly all actives have a fitted effect of over 55% in size
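Activity was derived from the fluorescence gain between first and third kinetic reads (60 s intervals, ex 525/em 598 nm) after 50 nM THF-abasic TAMRA/BHQ-2 duplex was added to 0.75 nM APE1 preincubated 15 min with compound.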
GLS inh = glutaminase GLS (human) inhibition | O94925 | GLS enzymatic activity, qHTS titration | Potency, µM (doses to about 45.5 µM), most hits filed as inhibitors | hit rate 0.21% among 410,000
Target sequence (O94925 whole entry, looked up): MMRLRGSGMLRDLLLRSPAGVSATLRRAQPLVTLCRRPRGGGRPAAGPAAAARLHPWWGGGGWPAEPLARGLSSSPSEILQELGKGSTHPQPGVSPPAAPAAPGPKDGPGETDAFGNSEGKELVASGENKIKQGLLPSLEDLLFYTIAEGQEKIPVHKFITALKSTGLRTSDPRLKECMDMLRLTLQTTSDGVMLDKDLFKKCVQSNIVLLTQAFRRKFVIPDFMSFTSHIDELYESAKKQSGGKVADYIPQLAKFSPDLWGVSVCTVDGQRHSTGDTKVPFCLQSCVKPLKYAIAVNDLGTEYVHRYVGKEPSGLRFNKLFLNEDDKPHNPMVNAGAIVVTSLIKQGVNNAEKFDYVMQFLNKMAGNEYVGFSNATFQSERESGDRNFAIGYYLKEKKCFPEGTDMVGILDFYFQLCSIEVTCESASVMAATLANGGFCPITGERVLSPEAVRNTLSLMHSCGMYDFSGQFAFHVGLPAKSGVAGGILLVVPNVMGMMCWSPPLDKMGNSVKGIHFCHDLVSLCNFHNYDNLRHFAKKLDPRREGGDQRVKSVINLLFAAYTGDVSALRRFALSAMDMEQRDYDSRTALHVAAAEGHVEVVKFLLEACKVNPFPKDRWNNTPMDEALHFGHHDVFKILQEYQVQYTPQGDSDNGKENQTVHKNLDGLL
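hKGA; 45 mM KH2PO4 pH 8.2 + 0.02% Tween-20; cpd via pin tool; 1 mM Gln soln; GluOx/HRP/Amplex Red; RT 30 min; fluor. t0 & final.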
Pol eta inh-1 = DNA polymerase eta (human) inhibition. Potency, µM (titrated, usually from 114 µM), actives largely listed as inhibitors. Q9Y253. hit rate 1.2% among 390,000. AID 588591. recombinant Pol eta, fluorescent DNA replication assay
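Pol eta at 10 nM preincubated with compounds 15 min at room temperature; reaction started with fluorescent substrate (50 nM final) and read kinetically at 0 and 10 min.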
Pol iota inh = DNA polymerase iota (human) inhibition; Q9UNA4; Pol iota fluorescent replication assay, 10 min; Potency, µM (highest dose often 115 µM), hits mostly inhibitors; hit rate 1% among 390,000; AID 588590
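Fluorescent replication assay read twice, at 0 min and 10 min after adding 50 nM (final) substrate. Enzyme (10 nM) and compounds were first incubated 15 min at room temperature; enzyme-free buffer wells were negative controls.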
GALK inh confirm = confirmation of human galactokinase (GALK) inhibitors | shares compounds with Pol eta inh-1 | purified GALK, Kinase-Glo ATP depletion luminescence | Potency, µM (doses to about 115 µM), hits mostly inhibitors | hit rate 70% among 150 | AID 2015
Redox cycling = counter-screen for GALK inhibitors: redox cycling H2O2 generation. hit rate 40% among 150. AID 2035. Potency, µM (series often up to 115 µM), most hits filed as inhibitors. Phenol red-HRP H2O2 redox cycling, absorbance 600 nm. shares compounds with Pol eta inh-1
HEK293 tox = reduces HEK-293 cell viability in GALK counter-screen | shares compounds with Pol eta inh-1 | HEK-293 viability, ATP luminescence (CellTiter-Glo), 24/48 h | Potency, µM (series often up to 46.1 µM), usual class: inhibitors | hit rate 10% among 170
Pol kappa inh-2 = confirmation of human DNA polymerase kappa inhibitors; shares compounds with Pol eta inh-1; purified Pol-kappa, fluorescent strand-displacement substrate; Potency, µM, hits mostly inhibitors; hit rate 76% among 920
Pol eta inh-2 = Pol eta (human) inhibition, cherry-pick confirmation; Pol eta primer extension, TAMRA/BHQ fluorescence, 10 min; Potency, µM, actives largely listed as inhibitors; AID 720502; shares compounds with Pol eta inh-1; hit rate 64% among 2,600
Each line names hits and unclear results; the compound was inactive in the other large screens (follow-up assays come after a bar, where shown). Compounds with a hit are over-represented: about 2.4% of the library has one in this group of screens. Calls come from the whole dose curve; as a rule, active = well fitted curve in the direction sought with a large enough effect; inconclusive = small, poorly fitted or top-dose-only effect, or another doubt; inactive = no such curve, though single readings can be large; an effect the other way counts as inactive or inconclusive.

CC[N+](C)(CC)CCCCOc1ccc2c(c1)C(=O)c1cc(OCCCC[N+](C)(CC)CC)ccc1-2	Pol kappa inh-1 inconclusive, Pol beta inh inconclusive, Pol eta inh-1 inconclusive, Pol iota inh 14.1µM | Pol eta inh-2 inconclusive
CC1CCN(C(=O)COC(=O)c2cn(C)c3ccccc23)CC1	none (no result: Pol beta inh)
COCCNC(=O)c1c(N)n(Cc2ccco2)c2nc3ccccc3nc12	none
O=c1oc2ccccc2c(O)c1[C@H]1c2ccc(O)cc2Oc2c1c(=O)oc1ccccc21	GLS inh inconclusive, Pol eta inh-1 inconclusive | Pol eta inh-2 inconclusive
O=C(Cc1ccc(S(=O)(=O)N2CCCC2)s1)N1CCN(c2ccc(F)cc2)CC1	Pol kappa inh-1 inconclusive, Pol beta inh 31.6µM, APE1 inh inconclusive, Pol eta inh-1 inconclusive, Pol iota inh inconclusive | Pol eta inh-2 84.9
Cc1ccc2c(c1Cl)NC(C(=O)O)C1CC(Sc3ccccc3[N+](=O)[O-])C(Cl)C21 (centres undefined)	Pol kappa inh-1 inconclusive, Pol beta inh inconclusive, Pol eta inh-1 44.7µM, Pol iota inh inconclusive | Pol eta inh-2 inconclusive
COc1cc(CC2C(=O)N(C)C(=O)N(C)C2=O)ccc1OCc1ccccc1	none
Cc1cccc(N2C(=O)NC(=O)/C(=C\c3ccc4c(c3)CCCN4Cc3ccccc3)C2=O)c1	Pol eta inh-1 22.4µM, Pol iota inh inconclusive | Pol eta inh-2 inconclusive
CS(=O)(=O)N1Cc2cnnn2-c2ccccc2C1C#N (centres undefined)	none (no result: Pol beta inh, APE1 inh)
O=C1NC(=S)NC(=O)C12C(c1ccc(F)cc1)NC(=S)NC2c1ccc(F)cc1 (centres undefined)	Pol eta inh-1 39.8µM | Pol eta inh-2 inconclusive
CC(C)Oc1ccc(C2C(C#N)=C(N)Oc3c2c(=O)oc2ccccc32)cc1 (centres undefined)	Pol eta inh-1 inconclusive
CC(C)(C)OOC(C)(C)C	none (no result: Pol kappa inh-1, Pol beta inh, GLS inh, Pol eta inh-1, Pol iota inh)
N#Cc1c(-c2csc(-c3no[n+]([O-])c3C#N)c2)no[n+]1[O-]	none (no result: Pol kappa inh-1, Pol beta inh, APE1 inh, GLS inh, Pol eta inh-1, Pol iota inh) | Pol eta inh-2 inconclusive
C[C@@H]1COc2cc(N3CCN(C)CC3)ccc2S(=O)(=O)N1	none (no result: Pol kappa inh-1, Pol beta inh, APE1 inh, Pol eta inh-1, Pol iota inh)
CCC(C)N1C(=O)/C(=C/c2ccc3c(c2)CCN3CCCCl)C(=O)NC1=S (centres undefined)	Pol kappa inh-1 inconclusive, Pol beta inh 15.8µM, GLS inh inconclusive, Pol eta inh-1 15.8µM, Pol iota inh inconclusive | Pol kappa inh-2 84.4 | Pol eta inh-2 75.7
N#CC1=C(N)Oc2c(c(=O)oc3ccccc23)C1c1ccc([N+](=O)[O-])o1 (centres undefined)	Pol kappa inh-1 50.1µM, Pol beta inh inconclusive, APE1 inh 35.5µM, Pol eta inh-1 20µM, Pol iota inh inconclusive | Pol kappa inh-2 37.7 | Pol eta inh-2 84.9
CCS(=O)(=O)C1=NN2C(=N)/C(=C\c3ccc(OC(=O)c4ccco4)cc3)C(=O)N=C2S1	Pol eta inh-1 inconclusive
O=[N+]([O-])c1cc(Cl)c(O)c(-[n+]2c(-c3ccccc3)cc(-c3ccccc3)cc2-c2ccccc2)c1	none
O=C(COc1ccccc1Cl)N1CCCC(N2CCN(c3ccc(F)cc3)CC2)C1 (centres undefined)	none
COCCCn1c(N)c(C(=O)NCc2ccco2)c2nc3ccccc3nc21	none | GALK inh confirm inconclusive | Redox cycling inactive | HEK293 tox inconclusive
N=C1/C(=C\c2ccc(OC(=O)c3ccccc3Cl)cc2)C(=O)N=C2SC(N3CCOCC3)=NN12	Pol kappa inh-1 inconclusive, Pol beta inh 39.8µM, Pol eta inh-1 22.4µM | Pol eta inh-2 37.9
O=c1c2ccccc2nc(-c2ccco2)n1-c1nccs1	GLS inh inconclusive, Pol eta inh-1 inconclusive, Pol iota inh inconclusive | Pol eta inh-2 inconclusive
Cc1cc(OC(=O)N2CCCCC2)c(C(C)C)cc1[N+](C)(C)C	none (no result: Pol beta inh, GLS inh, Pol eta inh-1, Pol iota inh)
COC(=O)c1cc(Oc2ccc(Cl)cc2Cl)ccc1[N+](=O)[O-]	APE1 inh inconclusive (no result: Pol beta inh, GLS inh, Pol eta inh-1, Pol iota inh)
O=C(CCc1ccccc1)N1Cc2cc(N3CCOCC3)ccc2-n2nncc2C1	none (no result: Pol kappa inh-1, Pol beta inh, APE1 inh, Pol eta inh-1, Pol iota inh)
O=C1NC(=S)NC(=O)C12C(c1ccccc1)NC(=S)NC2c1ccccc1 (centres undefined)	Pol eta inh-1 50.1µM, Pol iota inh 20µM | Pol eta inh-2 inconclusive
C=CCN1C(=O)NC(=O)C(Cc2ccc(OC)c(OC)c2)C1=O (centres undefined)	Pol kappa inh-1 inconclusive, GLS inh inconclusive, Pol eta inh-1 8.91µM, Pol iota inh inconclusive | Pol eta inh-2 30.1
COC(=O)COc1ccc(/C=C2\C(=O)NC(=S)N(c3ccc(C)cc3)C2=O)cc1OC	Pol iota inh inconclusive
CCCCCCCCCCCC[N+](C)(C)CCOc1ccccc1	GLS inh inconclusive (no result: Pol beta inh, Pol eta inh-1, Pol iota inh)
COC(=O)C1=C(c2ccc(F)cc2OCc2ccccc2)C[C@@H]2CC[C@H]1N2C(=O)NCc1ccccc1OC	none (no result: Pol beta inh)
COC(=O)C1=C(c2cccc(C#N)c2)C[C@@H]2CC[C@H]1N2C(=O)NCc1ccc(F)cc1	none (no result: Pol beta inh)
CCN(CC)c1ccc(/C=C2\C(=O)NC(=O)N(Cc3ccco3)C2=O)cc1	Pol kappa inh-1 79.4µM, Pol beta inh inconclusive, APE1 inh inconclusive, Pol eta inh-1 22.4µM, Pol iota inh 20µM | Pol kappa inh-2 33.6 | Pol eta inh-2 inconclusive
Cc1ccc(-n2c(=O)c3ccc(C(=O)NCc4ccccc4Cl)cc3n(CC(=O)Nc3cccc(Cl)c3)c2=O)cc1	Pol iota inh inconclusive (no result: APE1 inh)
COc1ccccc1-n1c(O)c(C=Nc2c(C)n(C)n(-c3ccccc3)c2=O)c(=O)[nH]c1=O	none
O=c1cc(-c2ccc(O)c(O)c2)oc2cc(O)cc(O)c12	Pol kappa inh-1 6.31µM, Pol beta inh 7.08µM, APE1 inh 5.01µM, GLS inh inconclusive, Pol eta inh-1 3.16µM, Pol iota inh 3.98µM | GALK inh confirm inconclusive | Redox cycling inactive | HEK293 tox inactive
